# DT40 TDP1 no CPT = qHTS for Inhibitors of human tyrosyl-DNA phosphodiesterase 1 (TDP1): qHTS in cells in absence of CPT | Potency, µM (highest dose often 46.2 µM), for inactives: at the highest dose activity change, negative = growth inhibition, usual class: inhibitors | hit rate 15% among 420,000 | DT40 Tdp1-/- hTDP1 cells, no CPT, ATP luminescence, 48 h | AID 686978, 2013; also: % is scaled to controls: 0 for no effect and ±100 for the full control effect; nearly all actives have a fitted effect of over 55% in size
#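 Compound effects on proliferation are scored in DT40 Tdp1-/-;hTDP1 cells in the absence of CPT. ATP levels (CellTiter-Glo luminescence) are recorded after a ≥48 hr, 37 °C incubation.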
# HepG2 tox = HepG2 cytotoxicity, counter-screen for TGF-b inhibitors; hit rate 0.76% among 410,000; Potency, µM (titrated, usually from 46.1 µM), inactives show top-dose activity change, negative = cytotoxicity, actives largely listed as cytotoxic; HepG2 CAGA-GFP viability, ATP luminescence, 18 h
#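 CellTiter-Glo luminescence gave cytotoxicity after 18 hours at 37 degrees C. The cells were HepG2 CAGA-GFP in 1% FBS DMEM, stimulated with 500 pg/mL TGF-beta after compound addition. %Activity was normalised to no-cell wells (complete cell-killing) and DMSO (no toxicity), and curves were fitted and classified.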
# HT1080NT lethal = kills 2HG-producing HT-1080-NT fibrosarcoma cells | HT-1080-NT fibrosarcoma viability, CellTiter-Glo ATP luminescence, 48 h | Potency, µM (top dose mostly 46.1 µM), inactives show at the highest dose activity, negative = less viability, usual class: cytotoxic | hit rate 1.6% among 360,000 | AID 686970;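 also: NT is the 2HG producing partner of a matched IDH1 knockdown line; 0% = DMSO-treated cells and -100% = media-only wells without cells; nearly all actives have a fitted effect of over 55% in size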
#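 Fibrosarcoma NT cells, 750 per well in 5% FBS RPMI, were exposed to compound for 48 hours. Viability: CellTiter-Glo luminescence.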
# DT40 TDP1 CPT = growth inhibition of DT40 Tdp1-/-;hTDP1 cells with camptothecin (screen for TDP1 inhibitors); AID 686979; Potency, µM (highest dose often 46.2 µM), for the others: top-dose activity change, negative = growth inhibition, usual class: inhibitors; hit rate 12% among 420,000; chicken DT40 Tdp1-/-;hTDP1 cells + 20 nM CPT, ATP luminescence, 48 h; also: % is scaled to controls: 0 for no effect and ±100 for the full control effect; nearly all actives have a fitted effect of over 55% in size
#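 Cell growth measured by CellTiter-Glo luminescence after a minimum 48 h, 37 C compound exposure with 20 nM CPT in Tdp1-knockout DT40 cells stably expressing hTDP1, seeded 400/well; qHTS titration format.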
# HT1080 IDH1KD tx = kills HT-1080 cells with IDH1 knockdown; HT-1080 IDH1 knockdown viability, ATP luminescence, 48 h; Potency, µM (series often up to 46.1 µM), inactives show top-dose activity, negative = toxicity, most hits filed as cytotoxic; hit rate 2% among 360,000;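 also: 0% = DMSO wells and -100% = cell-free medium wells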
#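 In this qHTS, HT-1080 cells depleted of IDH1 are exposed for 48 h at 37 °C to compound titrations. Toxicity is scored from CellTiter-Glo luminescence, with DMSO as full viability and medium alone as none.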
# TGFb inhibitor = inhibitors of TGF-b signaling | HepG2 CAGA-GFP TGF-b/SMAD3 reporter, GFP fluorescence, 18 h; TGF-beta stimulated, 500 pg/mL final | Potency, µM (top dose mostly 46.1 µM), for the others: top-dose activity, negative = inhibition, hits mostly inhibitors | hit rate 1.2% among 410,000; also: % is scaled to controls: 0 for no effect and ±100 for the full control effect; nearly all actives have a fitted effect of over 65% in size
#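 HEPG2 CAGA-GFP reporter cells (1000/well, DMEM with 1% FBS) received compounds, then recombinant TGF-beta at 500 pg/mL final for 18 hours at 37 degrees C. Per-cell GFP summed per well was normalised to unstimulated and stimulated DMSO controls before curve fitting.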
# * marks the source's active call; other numbers are inactive results; ? = inconclusive; . = no result shown; [ ] = remark or other dose. Shown are actives, neighbours in structure and some others; about 17% of the full set was active somewhere. Calls follow the shape of the dose curve; as a rule, active = well fitted curve in the direction sought with a large enough effect; inconclusive = small, poorly fitted or top-dose-only effect, or another doubt; inactive = no such curve, though single readings can be large; an effect the other way counts as inactive or inconclusive. Potency is read from the fitted curve at half-maximal effect.
SMILES,DT40 TDP1 no CPT,HepG2 tox,HT1080NT lethal,DT40 TDP1 CPT,HT1080 IDH1KD tx,TGFb inhibitor
CC[C@H]1C2CC3[C@@H]4N(C)c5ccccc5[C@]45C[C@@H](C2[C@H]5O)N3[C@@H]1O (some centres not stated),-7%,.,.,-2%,.,.
COc1ccc(-n2c(=S)[nH]c3c(sc(=S)n3-c3ccccc3)c2=O)c(OC)c1,16µM*,-3%,1%,21µM*,22%,-9%
NC(N)=NN=C(/C=C/c1ccc([N+](=O)[O-])o1)/C=C/c1ccc([N+](=O)[O-])o1,3µM*,.,.,3µM*,.,.
CN1C(=O)N(C)C(=O)C(NS(=O)(=O)c2ccc(N)cc2)(c2ccccc2)C1=O,-4%,7%,10%,-1%,12%,-4%
C=C[C@H]1CN2CC[C@H]1C[C@@H]2[C@@H](O)c1ccnc2ccccc12,?,7%,-4%,?,6%,8%
COc1cccc(C2CC3C(=O)C=CC2N3Cc2ccccc2)c1 (configuration not stated),16µM*,-18%,-23%,21µM*,-26%,0%
CN1CCC2(CC1)c1ccccc1-c1ccccc12,15µM*,-8%,-8%,?,-15%,3%
CC(C)CC(N)c1csc(NC(=O)Nc2ccccc2-c2ccccc2)n1 (configuration not stated),18µM*,-97%,?,23µM*,-21%,?
O=C1C2CCN(CC2)C12CC2c1ccc(C(F)(F)F)cc1 (configuration not stated),-24%,57%,14%,26%,5%,42%
COc1ccc(CCNS(=O)(=O)c2ccc3c(c2)oc(=O)n3C)cc1OC,-8%,-6%,-5%,-10%,-5%,-7%
C=C1[C@@H](C)[C@H]2[C@H](Cc3ccccc3)NC(=O)[C@]23OC(=O)/C=C/[C@H](O)CCC[C@@H](C)C/C=C/[C@H]3[C@@H]1O,0.65µM*,-36%,1.3µM*,1.8µM*,0.73µM*,?
COc1ccc(-n2c(SCCN(C)C)nc3ccccc3c2=O)cc1,?,-2%,0%,?,4%,1%
COc1ccc(-n2nnnc2C(c2cc3ccccc3o2)N2CCC(n3c(=O)[nH]c4ccccc43)CC2)cc1 (configuration not stated),23µM*,-28%,?,?,?,?
O=S(=O)(c1ccc(Cl)cc1)N1CCCC1c1cccnc1 (configuration not stated),-12%,-1%,-15%,-1%,-11%,14%
C[N+]1([O-])[C@@H]2CC[C@H]1CC(OC(=O)C(CO)c1ccccc1)C2 (some centres not stated),-29%[21.1 µM],.,.,-3%[21.1 µM],.,.
C[C@H](N)Cc1cnc[nH]1,-11%,.,.,-2%,.,.
Nc1ncnc2c1ncn2[C@@H]1O[C@@H]2COP(O)(=S)O[C@H]2[C@H]1O (some centres not stated),-5%,9%,.,6%,.,-2%
C/C=C(/C)C(=O)OC1CC[C@]2(C)C3CCC4[C@]5(O)CC(O)[C@]6(O)C(CN7CC(C)CCC7[C@]6(C)O)[C@]5(O)C[C@@]42O[C@]13O (some centres not stated),-6%,.,.,-3%,.,.
COc1cccc(Oc2c(C)oc3cc(OC(=O)N(C)C)ccc3c2=O)c1,-15%,5%,-6%[9.24 µM],?,-4%,5%
C=CCN1C(=O)NC(=O)/C(=C/C=C/c2ccccc2)C1=O,23µM*,-7%,?,16µM*,21µM*,?
NC(N)=Nc1ccc2[nH]c3c(c2c1)C[C@]1(O)[C@@H]2Cc4ccc(O)c5c4[C@]1(CCN2CC1CC1)[C@@H]3O5,?,.,.,-24%,.,.
Cc1cccc(CN2C(=O)CN=C(c3ccccc3)c3ccccc32)c1,5.8µM*,-1%,.,5.8µM*,.,-23%
O=[N+]([O-])c1cccc(CN2CCN(Cc3ccc(Cl)cc3)CC2)c1,16µM*,-23%,-23%,?,-7%,?
CCOC(=O)N1CCN(CC(O)COCCC23CC4CC(CC(C4)C2)C3)CC1 (configuration not stated),29µM*,-9%,-25%,12µM*,-18%,2%
CCN1C(=O)/C(=C/c2ccc3c(c2)CCN3CCCCl)C(=O)NC1=S,23µM*,-24%,14%,?,5%,1%
SMILES,DT40 TDP1 no CPT,HepG2 tox,HT1080NT lethal,DT40 TDP1 CPT,HT1080 IDH1KD tx,TGFb inhibitor
O=P(NC(c1ccccc1)c1ccccc1)(Oc1ccccc1)Oc1ccccc1,?,-5%,-5%,?,-12%,17%
CCCNc1nc(OC)nc(N2CC3CC(C2)c2cccc(=O)n2C3)n1 (configuration not stated),13%,-8%,-6%,0%,2%,-3%
COC(=O)C1=C(c2cccc(C#N)c2)C[C@@H]2CC[C@H]1N2C(=O)NCCOc1ccccc1Cl,16µM*,-8%,6%,18µM*,5%,-1%
COc1cccc(-n2c(/C=C\c3ccc(Cl)cc3)nc3ccccc3c2=O)c1,18µM*,-11%,.,?,.,-13%
Cc1c(C(=O)Nc2ccccc2)c2cc(O)ccc2n1Cc1ccccc1,?,6%,?,?,?,-2%
CN(C)S(=O)(=O)c1cc(NC(=O)C[N+]23CCN(CC2)CC3)ccc1Cl,1%,-1%,16%,-6%,14%,-2%
CC(=O)C1CCC2C3CCC4=CC(=O)CC[C@@]4(C)C3CC[C@]12C (some centres not stated),15µM*,.,.,13µM*,.,.
COc1cccc(CSc2nc(-c3ccccc3OC)nc3c2Cc2c(CO)cnc(C)c2O3)c1,3.7µM*,-1%,.,5.8µM*,.,31%
ClCCN(CCCl)c1ccc(C=Nc2ccc(/C=C/c3ccncc3)cc2)cc1,13µM*,-24%,.,13µM*,.,-9%
Cc1ccc(O)cc1,3%,.,.,?,.,.
CCc1ccc(N2C(=O)NC(=O)/C(=C\c3cccn3CCOc3ccc(C(C)C)cc3)C2=O)cc1,16µM*,1%,15%,21µM*,20%,2%
Cc1cccc(OCC(=O)N2CCN(Cc3cccnc3)CC2)c1,-27%,-3%,-7%,-9%,-6%,9%
Oc1c(Br)c(Br)c(Br)c(Br)c1Br,?,-32%,26µM*,?,?,?
Cc1nc2ccccn2c1P(=S)(c1ccccc1)c1ccccc1,.,-11%,.,.,.,?
